Assay outcomes as filed in PubChem BioAssay.
ELG1 genotoxic = induces genotoxicity in HEK293T cells with luciferase-tagged ELG1; actives 1.3% (n = 330,000); HEK293T ELG1-luciferase reporter, luminescence, 16 h; AID 504466; Potency, µM (highest dose often 46 µM), hits mostly activators; also: nearly all actives have a fitted effect of over 60% in size
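Genotoxicity was scored as increased ELG1-luciferase reporter signal, measured by ONE-Glo luminescence (30 min, room temperature). Compound or vehicle exposure of the HEK293T reporter cells lasted 16 hr at 37°C.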
FLuc counter = firefly luciferase modulation, counter-screen for miR-21 project; actives 6.9% (n = 360,000); AID 588342; Potency, µM (highest dose often 57.5 µM), most hits filed as inhibitors; purified FLuc, Km substrates, luminescence inhibition; also: nearly all actives have a fitted effect of over 55% in size
Target sequence (P08659 whole entry, looked up): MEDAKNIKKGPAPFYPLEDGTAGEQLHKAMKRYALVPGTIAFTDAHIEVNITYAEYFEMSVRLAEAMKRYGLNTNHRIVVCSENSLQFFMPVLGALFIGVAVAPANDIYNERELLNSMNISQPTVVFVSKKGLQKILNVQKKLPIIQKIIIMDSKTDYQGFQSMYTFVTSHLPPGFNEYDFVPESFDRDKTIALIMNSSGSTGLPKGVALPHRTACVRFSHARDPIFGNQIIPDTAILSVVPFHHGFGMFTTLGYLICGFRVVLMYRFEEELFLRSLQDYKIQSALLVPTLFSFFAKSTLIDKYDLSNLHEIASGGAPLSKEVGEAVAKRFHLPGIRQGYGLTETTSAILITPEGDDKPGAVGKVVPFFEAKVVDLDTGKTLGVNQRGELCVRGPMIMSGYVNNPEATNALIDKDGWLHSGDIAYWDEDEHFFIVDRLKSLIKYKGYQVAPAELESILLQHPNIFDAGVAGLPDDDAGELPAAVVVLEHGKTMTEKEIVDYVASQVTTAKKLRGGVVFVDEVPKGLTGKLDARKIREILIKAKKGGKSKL
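Biochemical qHTS of compounds, final roughly 60 µM downward over six points, against 10 nM purified firefly luciferase using Km concentrations of substrates (10 uM D-luciferin, 10 uM ATP) in Tris acetate pH 7.5 buffer; luminescence output.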
Rab9 prom act = activates the Rab9 promoter | Huh7 Rab9 promoter-luciferase reporter, luminescence, 24 h | actives 2.8% (n = 320,000) | Potency, µM (doses to about 9.22 µM), hits mostly activators; also: nearly all actives have a fitted effect of over 60% in size
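Luminescence read-out: Huh7 cells stably expressing Rab9-luciferase, treated 24 h with compound at 37 °C, then lysed with luciferase reagent for 10 min at ambient before reading.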
SMN2 splice up = increases expression of the SMN2 splice variant. HEK293 SMN2-luciferase splicing reporter, luminescence, 30-36 h. Potency, µM (highest dose often 46.1 µM), most hits filed as activators. actives 2.8% (n = 210,000). AID 1458; also: nearly all actives have a fitted effect of over 55% in size
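qHTS luciferase splicing reporter: luminescence rises when SMN2 exon 7 is included in transfected HEK293 cells. Compound exposure lasted 30-36 h at 37C, with 4.5 mM final sodium butyrate as control, followed by a ONE-Glo read.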
NPC1 prom act = activators of NPC1 promoter | Potency, µM (top dose mostly 9.22 µM), hits mostly activators | actives 2.4% (n = 320,000) | Huh7 NPC1 promoter luciferase reporter, 24 h; also: nearly all actives have a fitted effect of over 60% in size
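Luminescence read-out of NPC1 promoter-driven luciferase in stably transfected Huh7 cells; compounds delivered in DMSO and left 24 h at 37C, 5% CO2, qHTS titration format.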
Luc counter = blocks Kinase-Glo luciferase, a counter-screen artifact | Q27757 | Kinase-Glo luciferase, ATP luminescence, 8 min | Potency, µM (highest dose often 38.3 µM), usual class: inhibitors | actives 0.28% (n = 200,000) | AID 1379; also: nearly all actives have a fitted effect of over 60% in size
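Substrate mix (final 50 mM imidazole pH 7.2, 50 mM KCl, 7 mM MgCl2, 10 uM ATP, 0.01% Tween 20, 0.05% BSA) plus pin-tool compound, then Kinase-Glo detection mix; 8 min ambient, luminescence read.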
Hits are given with their value; i = inactive; ? = inconclusive; nt = no result shown; ! = not confirmed by another sample; [ ] = dose if it differs, or a comment. Most compounds without a hit are left out; they make up all but 7.5% or so of the library. Calls follow the shape of the dose curve; as a rule, active = well fitted curve in the direction sought with a large enough effect; inconclusive = small, poorly fitted or top-dose-only effect, or another doubt; inactive = no such curve, though single readings can be large; an effect the other way counts as inactive or inconclusive.

SMILES	ELG1 genotoxic	FLuc counter	Rab9 prom act	SMN2 splice up	NPC1 prom act	Luc counter
c1ccc(-c2nnn(C34CC5CC(CC(C5)C3)C4)n2)cc1	?	17µM	i	?	i	i
Cc1nc(SCC(=O)Nc2nccs2)c(C#N)c(C)c1C	?	1.1µM	0.56µM	nt	?	nt
CC(C)Oc1ccc(C(=O)Nc2ccc(N(C)C)cc2)cc1	4.1µM	3.4µM	i	nt	i	nt
CS(=O)(=O)c1ccc(CNC(=O)[C@@H]2C[C@H]2[C@@H](NP(=O)(c2ccccc2)c2ccccc2)c2ccccc2)cc1	nt	nt	nt	i	nt	i
CCNc1nc(N)nc(-c2cc(Cl)ccc2O)n1	?	1.7µM	1.3µM	11µM	4µM	i
CCC(=O)Nc1cccc(NC(=S)NC(=O)c2ccccc2C)c1	i	15µM	?	i	?	i
COc1ccccc1/C=C/C=N/NC(=O)c1cc(-c2ccco2)[nH]n1	i	16.9µM	i	nt	i	nt
O=C(CN1CCN(S(=O)(=O)c2ccccc2)CC1)Nc1ccc(Cl)c([N+](=O)[O-])c1	?	i	i	nt	i	nt
CC1CC(C)CN(CCCNC(=O)c2ccc3nc(N4CCCCC4)sc3c2)C1 (centres undefined)	?	i	?	nt	0.447µM	nt
CC1CCN(c2nc(-c3cccnc3)nc3scc(-c4ccccc4)c23)CC1	i	i	i	i	i	i
O=C(NCCNc1nccc(C(F)(F)F)n1)c1cccs1	i	i	i	nt	i	nt
CCc1ccc2occ(CC(=O)N(Cc3ccccc3)C3CCS(=O)(=O)C3)c2c1 (centres undefined)	nt	i	nt	i	nt	nt
Clc1ccccc1-c1nc(-c2cccnc2)no1	nt	3µM	nt	11µM	nt	i
CCNC(=S)N/N=C/c1ccccc1[N+](=O)[O-]	i	i	i	i	i	i
Cc1cc(C(=O)N/N=C/c2cccc([N+](=O)[O-])c2O)n[nH]1	i	15µM	i	i	i	i
O=C(CSc1nc(O)c(Cc2ccccc2)c(=O)[nH]1)Nc1nnc(SCc2ccccc2)s1	i	11µM	i	nt	i	nt
CCOc1ccc(NC(=O)Cc2ccccc2)c([N+](=O)[O-])c1	i	i	i	i	i	i
O=C1c2ccccc2C(=O)N1c1cccc(-c2csc(Nc3ccc4c(c3)OCO4)n2)c1	i	2.1µM	i	?	i	i
Cc1ccc(S(=O)(=O)N2CCN(Cc3ccc4c(c3)OCO4)CC2)cc1	nt	i	nt	i	nt	nt
COc1ccc(/C=N/Nc2ccccn2)cc1O	?	6.7µM	?	nt	?	nt
CC(=O)c1ccc(OCCOc2ccc(C#N)cc2)cc1	i	i	i	nt	i	nt
O=C1/C(=C/c2ccc(Cl)cc2)NC(=S)N1Cc1cccnc1	i	i	i	nt	i	nt
Cc1noc(NS(=O)(=O)c2ccc(NC(=O)c3ccccc3NS(=O)(=O)c3ccc(F)cc3)cc2)c1C	i	nt	nt	nt	nt	nt
Cc1ccoc1C(=O)Nc1ccc(CC(=O)O)cc1	?	1.69µM	i	?	i	i
O=C(NCc1cccs1)c1ccc(CSc2nc3cccnc3n2Cc2ccc(F)cc2)cc1	nt	i	nt	nt	nt	nt
SMILES	ELG1 genotoxic	FLuc counter	Rab9 prom act	SMN2 splice up	NPC1 prom act	Luc counter
O=C(N/N=C/c1ccccc1)c1n[nH]c2c1CCCC2	?	3µM	0.35µM	5µM	0.56µM	i
COc1ccc(-c2cn(Cc3ccc(C)cc3)nn2)cc1	?	?	2.8µM	nt	4µM	nt
Cc1ccc(C(=O)c2ccc(N3CCOCC3)c(F)c2)cc1	i	17µM	i	i	i	i
CC(C)c1ccc(-c2nc3ccccc3s2)cc1	i	0.076µM	i	nt	i	nt
CC(=O)c1cnc2c(-c3ccc(Cl)cc3)c(C)nn2c1C	i	i	i	i	i	i
O=C(/C=C\Nc1ccc(Br)cc1)c1cccnc1	21µM	0.95µM	1.3µM	nt	1.8µM	i
CN(C)S(=O)(=O)c1cccc(NC(=O)c2ccc(-n3cncn3)c([N+](=O)[O-])c2)c1	i	i	i	nt	i	nt
CC(=O)OC1CC(OC(C)=O)[C@]2(C)C(CC(=O)[C@]3(C)C2CC[C@@]2(C)C(c4ccoc4)OC(=O)C4O[C@@]423)C1(C)C (some centres undefined)	nt	nt	nt	i	nt	i
O=C(Nc1cc(Cl)cc(Cl)c1)c1cnn2cccnc12	i	i	i	i	i	i
CCOc1ccc(OCCC(=O)OCC(=O)Nc2ccc3c(c2)OCO3)cc1	i	24µM	i	nt	i	nt
O=C(CCn1c(=O)c2ccccc2n(CC(=O)Nc2ccc(F)cc2)c1=O)NCCc1ccccc1	nt	i	nt	i	nt	nt
O=C(CCN1C(=O)/C(=C/c2cccs2)SC1=S)Nc1ccc(C(=O)O)c(O)c1	i	17µM	i	nt	i	nt
Cc1ccc(-c2cc(C(=O)Nc3ccc(S(=O)(=O)Nc4nc(C)cc(C)n4)cc3)c3ccccc3n2)cc1	i	17µM	i	14µM	i	i
CC(=O)c1cccc(NCC(=O)Nc2cc(S(=O)(=O)N3CCCCC3)ccc2C)c1	i	i	i	nt	i	nt
COC(=O)CC(=O)CSc1nc2c(cc1C#N)CCCCC2	?	5.36µM	?	?	i	i
CN1CCN(C(=O)C2CCC(=O)N(Cc3cccc(C(F)(F)F)c3)C2)CC1 (centres undefined)	i	i	i	nt	i	nt
CCCOc1ccc(/C=C/C(=O)N2CCN(c3ccccn3)CC2)cc1	i	?	i	i	i	i
Cc1cccc(N2CC(C(=O)Nc3ccc4c(c3)OCCO4)CC2=O)c1C (centres undefined)	?	i	i	nt	i	nt
Cc1cccc(NCc2ccc(Br)cc2)n1	i	?	i	nt	i	nt
COc1ccc(C(=O)N/N=C/c2ccc3cccc(OCc4ccccc4)c3n2)cc1	i	1.5µM	i	i	i	i
Nc1c(-c2cccc(Cl)c2)cnn1-c1ccccc1	i	17µM	?	nt	?	nt
O=C(N/N=C/c1cccc(Cl)c1)c1c(O)c2c([nH]c1=O)CCCC2	?	?	2.5µM	nt	2.8µM	nt
COc1ccc(Nc2ncnc3c2nc2n3CCCC2)cc1Cl	nt	19µM	nt	nt	nt	nt
Cc1cc(C(=O)COC(=O)CNC(=O)c2ccccc2)c(C)n1CC1CCCO1 (centres undefined)	i	19µM	i	i	i	i
O=C(NCCc1ccc(Cl)cc1)c1ccc2c(c1)OCCO2	2.31µM	1.2µM	0.316µM	nt	0.398µM	nt
SMILES	ELG1 genotoxic	FLuc counter	Rab9 prom act	SMN2 splice up	NPC1 prom act	Luc counter
COc1cccc(NC(=O)CN(C)C(=O)CCCc2c[nH]c3ccccc23)c1	i	i	i	nt	i	nt
COC(=O)c1cn(NC(=O)C2CCCCC2)c(=O)c2ccccc12	i	i	6.31µM	i	i	i
Cc1cc2cc3c(cc2nc1SCC(=O)N1CCOCC1)OCO3	i	i	i	nt	i	nt
COc1ccc(C(=O)NC(=S)Nc2ccccc2F)cc1	?	2.69µM	1.41µM	12.6µM	1.78µM	i
C/C(CCC(C)C)=N\Nc1cc(C)c2ccccc2n1	i	12µM	i	i	i	i
O=C(O)C/C(=C\c1cc2c(cc1Br)OCO2)c1nc2ccccc2s1	i	i	i	nt	i	nt
COc1cccc(OC(=O)CSc2nnc(-c3ccc4c(c3)OCO4)o2)c1	nt	i	nt	nt	nt	nt
